This is part of a sample that, as a whole, favours compounds with a hit. Of some 83,000 tested, about 20% had one in any assay.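 Each cell line was grown in a 96-well plate and treated with one concentration of compound for 48 hours. Values below 10 were considered active.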 Active and inactive are the calls of the source.
tested on: HCT-15 colon; experiment: NCI-60 one-dose screen, 48 h (100 = growth as untreated, 0 = no growth, -100 = all killed); details: 10 µM unless noted

| SMILES | growth |
| --- | --- |
| CC1=CCc2ccccc21 | 109% (inactive) |
| O=C1Nc2ccccc2/C1=C/C(=O)c1ccc(N2CCCCC2)cc1 | 79.8% (inactive) |
| COc1ccc2nc3c(cc2c1)C(=O)CC(c1ccccc1)C3 (stereo not drawn) | 24.8% (inactive) |
| Oc1ccc(N=Nc2nccs2)c(O)c1 | 28.6% (inactive) |
| Cc1cc(-c2ccc(N=Nc3c(S(=O)(=O)O)cc4cc(S(=O)(=O)O)cc(N)c4c3O)c(C)c2)ccc1N=Nc1cc(S(=O)(=O)O)c2ccccc2c1O | 104% (inactive) |
| C#CCNC(=O)CC[C@]1(C)[C@H]2CC[C@@H]3[C@@H]([C@@](C)(O)CCC=C(C)C)CC[C@@]3(C)[C@]2(C)CC[C@H]1C(=C)C | 67.3% [100 µM] (inactive) |
| CC(=O)Nc1ccc2nc3ccc(NC(C)=O)cc3[n+](-c3ccccc3)c2c1 | 104% (inactive) |
| CCN(CC)CCCCCCNc1cccc2cc(Br)cnc12 | 84.7% (inactive) |
| COc1ccc(NC(=S)NNc2ccc(-c3ccc(OC)c(OC)c3)nn2)cc1 | 107% (inactive) |
| O=[N+]([O-])c1cc([N+](=O)[O-])c(NN=C(c2ccc(O)cc2)c2ccc(O)cc2)cc1Cl | -85.8% (active) |
| CC(C)C1=NOC(=O)C1=Cc1cn(-c2ccccc2)nc1-c1cccc([N+](=O)[O-])c1 | 60.4% (inactive) |
| C=C(C)[C@@H]1CC[C@]2(C(=O)NCCNCCNCCN)CC[C@]3(C)[C@H](CC[C@@H]4[C@@]5(C)CC[C@H](O)C(C)(C)[C@@H]5CC[C@]43C)[C@@H]12 | -24.8% [100 µM] (active) |
| O=C1COCCN1c1ccc(Nc2nc(Cl)nc(N3CCOCC3)n2)cc1 | 91.8% (inactive) |
| Cn1cc(-c2noc(-c3cn(C)c4ncc(F)cc34)n2)c2cc(Br)ccc21 | 76% (inactive) |
| CC1(C)NCCC[C@]2(C)[C@H]3C=CC4=C5C[C@](C)(CO)CC[C@]5(C)CC[C@@]4(C)[C@]3(C)CC[C@@H]12 | -89.3% [100 µM] (active) |
| CCCC(NC(=O)OCc1ccccc1)C(=O)O (stereo not drawn) | 103% (inactive) |
| CC(C)C1=NOC(=O)C1=Cc1cn(-c2ccccc2)nc1-c1ccc(Cl)cc1 | 64.9% (inactive) |
| COc1cc(OC)cc(C(=O)Nc2cc(-c3cccnc3)nc(NCCCN3CCOCC3)n2)c1 | 90.6% (inactive) |
| Brc1ccc2c(c1)CN(C1CCCCC1)CO2 | 104% (inactive) |

| SMILES | growth |
| --- | --- |
| CC/C=C(\C)C(CCC)(CN=O)C(=O)OCC (stereo not drawn) | 99.6% (inactive) |
| O=C(Nc1ccc(F)cc1)c1ccccc1 | 96.6% (inactive) |
| O=C(O)c1cccc(CN2CCN(c3cc4c(cc3F)c(=O)c(C(=O)O)cn4C3CC3)CC2)c1O | 104% (inactive) |
| COC(=O)c1c(C)[nH]c(/C=C2\N=C(c3ccc[nH]3)C=C2OC)c1C | 0.837% (active) |
| C=CCCC1(C)NC(=O)NC1=O (stereo not drawn) | 105% (inactive) |
| O=[N+]([O-])c1cccc(N=NNc2cccc([N+](=O)[O-])c2)c1 | 85.8% (inactive) |
| Cc1ccc(N)c(O)c1 | 83.8% (inactive) |
| CCN(CC)c1ccc2cc(NC(=O)OCCNC(=O)CCNC(=O)[C@H](CC(C)C)NC(=O)C(C)(C)NC(=O)C(C)(C)NC(=O)[C@H](CC(C)C)NC(=O)CCNC(=O)C(C)(C)NC(=O)[C@H](CC(C)C)NC(=O)CCNC(=O)[C@@](C)(CC)NC(=O)[C@H](C)NC(=O)CCNC(=O)C(C)(C)NC(=O)[C@H](C)NC(=O)[C@@H]3CCCN3C(=O)[C@@](C)(CC)NC(=O)[C@H](Cc3ccccc3)NC(=O)C3CCCN3C(=O)C(C)(C)NC(=O)C3CCCN3C(=O)C(C)(C)NC(C)=O)c(=O)oc2c1 (stereo partly drawn) | -93.3% (active) |
| COC(=O)[C@]12CCC(C)(C)C[C@H]1C1=CC[C@@H]3[C@@]4(C)C/C(=C/c5cccnc5)C(=O)C(C)(C)[C@@H]4CC[C@@]3(C)[C@]1(C)CC2 | 0.973% [100 µM] (active) |
| CC(C)[C@H]1COC(=O)N1[C@@H]1C(=O)N([C@@H](CCC(=O)N2CCN(C3CCCC3)CC2)C(=O)N[C@@H]2CCCc3ccccc32)[C@@H]1/C=C/c1cccc(Cl)c1 | 34.1% (inactive) |
| CCN=Cc1c(O)c(O)c(C(C)C)c2cc(C)c(-c3c(C)cc4c(C(C)C)c(O)c(O)c(C=NCC)c4c3O)c(O)c12 | 23.2% (inactive) |
| O=c1cc(-c2ccccc2)oc2c(O)c(O)ccc12 | 38% (inactive) |
| COc1ccc(C2NC(=O)C(C#N)c3c2sc2c(F)cccc32)cc1 (stereo not drawn) | 33.6% (inactive) |
| COc1cc(-c2nc(SCCC(C)C)nc(Nc3ccccc3)c2C#N)cc(OC)c1OC | 96.8% (inactive) |
| O=C(N/N=C\c1cc(Cl)ccc1O)N/N=C/c1cc(Cl)ccc1O | 32.5% (inactive) |
| Cc1ccc(S(=O)(=O)Oc2ccc([N+](=O)[O-])cc2[N+](=O)[O-])cc1 | 19% (inactive) |
| COCCCNc1nc(NC(=O)c2cc(OC)cc(OC)c2)cc(-c2cccnc2)n1 | 90.3% (inactive) |
| CC1(C)CC[C@]2(C(=O)O)CC[C@]3(C)C(=CC[C@@H]4[C@@]5(C)C/C(=C/c6ccco6)C(=O)C(C)(C)[C@@H]5CC[C@]43C)[C@@H]2C1 | -38.6% [100 µM] (active) |
| O=C(N=c1n(-c2ccccc2)nc2n1CCN2C1=NCCN1)c1ccc(Cl)cc1 | 82.5% (inactive) |

From PubChem BioAssay (NCI)
